Source: PubChem BioAssay (National Center for Advancing Translational Sciences (NCATS))
Most compounds without a hit are left out; they make up all but 18% or so of the library.
Six1-Eya2 blk: qHTS Assay for Inhibitors of the Six1/Eya2 Interaction | Homeobox protein SIX1 (Homo sapiens) + Protein phosphatase EYA2 (Homo sapiens), … | AlphaScreen GST-Six1/His-Eya2 binding, biochemical; stronger effect = lower value | activity change, % (no concentration beside the values) | actives 0.56% (n = 360,000) | AID 651725, 2012; in the data active = activity change below about -65%; inconclusive = mostly about -30% to -63%
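AlphaScreen luminescence read after one hour at 37 °C in darkness. Pin-transferred compounds met GST-Six1 and His-Eya2 protein (5X stock 250 nM/500 nM) plus glutathione donor and Ni-chelate acceptor beads (5X, 50 ug/mL).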
DT40 TDP1 no CPT: qHTS for Inhibitors of human tyrosyl-DNA phosphodiesterase 1 (TDP1): qHTS in cells in absence of CPT; DT40 Tdp1-/- hTDP1 cells, no CPT, ATP luminescence, 48 h; Potency, µM (series often up to 46.2 µM), for the others: at the highest dose activity change, negative = growth inhibition, hits mostly inhibitors; actives 15% (n = 420,000); AID 686978, 2013; also: potency is read from the fitted curve at half-maximal effect; nearly all actives have a fitted effect of over 55% in size
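Chicken DT40 Tdp1-/- cells stably complemented with human TDP1 were seeded at 400 cells/well with DMSO in place of 20 nM camptothecin. After compound pinning, cells grew at least 48 hr at 37 °C; viability read by CellTiter-Glo luminescence.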
DT40 TDP1 CPT: qHTS for Inhibitors of human tyrosyl-DNA phosphodiesterase 1 (TDP1): qHTS in cells in presence of CPT | Potency, µM (top dose mostly 46.2 µM), for inactives: top-dose activity change, negative = growth inhibition, most hits filed as inhibitors | actives 12% (n = 420,000) | chicken DT40 Tdp1-/-;hTDP1 cells + 20 nM CPT, ATP luminescence, 48 h; also: potency is read from the fitted curve at half-maximal effect; nearly all actives have a fitted effect of over 55% in size
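Chicken DT40 Tdp1-/- cells stably complemented with human TDP1 were seeded at 400 cells/well in medium containing 20 nM camptothecin, exposed to pin-transferred compounds, and grown at 37 °C for at least 48 hr. Viability was read as ATP luminescence.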
CtBP-E1A inh: qHTS Assay for Inhibitors of the CtBP/E1A Interaction; AID 651724, 2012; actives 0.49% (n = 340,000); AlphaScreen GST-E1A/His-CtBP binding, 1536-well; stronger effect = lower value; activity change, % (test concentration not listed); in the data active = activity change below about -65%; inconclusive = mostly about -30% to -63%
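AlphaScreen with 125 nM GST-E1A and 125 nM His-CtBP (5X stocks) in Tris pH 8.0, 300 mM NaCl, BSA, Tween 20, TCEP. Compounds preincubated 2 h at 37 deg C, then glutathione donor/nickel acceptor beads added for 1 h at 37 deg C in dark.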
IL1B secr inh: qHTS for Inhibitors of Inflammasome Signaling: IL-1-beta AlphaLISA Primary Screen | THP-1 LPS/ATP IL-1B secretion, AlphaLISA, 16 h; stronger effect = lower value | activity change, % at 57.5 µM | actives 4.7% (n = 360,000); in the data active = activity change below about -50%; inconclusive = mostly about -30% to -49%
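Secreted IL-1B measured by AlphaLISA bead assay after 16 h compound exposure of THP-1 cells; compounds (final up to 57.5 uM) added 1 h before LPS (250 ng/mL) and ATP (1.25 mM) stimulation; lower signal means less secretion.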
TDP1 block: qHTS Assay for Inhibitors of Tyrosyl-DNA Phosphodiesterase (TDP1) | actives 0.28% (n = 350,000) | recombinant TDP1, AlphaScreen DNA substrate cleavage | Potency, µM (top dose mostly 130 µM), without a hit: at the highest dose activity change, negative = inhibition, usual class: inhibitors | AID 485290, 2010; also: potency is read from the fitted curve at half-maximal effect; nearly all actives have a fitted effect of over 40% in size
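Signal: AlphaScreen proximity between streptavidin donor and anti-FITC acceptor beads on intact substrate. Reaction: Tdp1 1 nM, substrate 15 nM final, 5 min RT after 15 min compound preincubation.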
* marks the source's active call; other numbers are inactive results; ? = inconclusive; . = no result given. Unless noted, calls follow the shape of the dose curve; as a rule, active = well fitted curve in the direction sought with a large enough effect; inconclusive = small, poorly fitted or top-dose-only effect, or another doubt; inactive = no such curve, though single readings can be large; an effect the other way counts as inactive or inconclusive. % is scaled to controls: 0 for no effect and ±100 for the full control effect.

SMILES	Six1-Eya2 blk	DT40 TDP1 no CPT	DT40 TDP1 CPT	CtBP-E1A inh	IL1B secr inh	TDP1 block
O=C(Nc1nnc(COc2ccccc2F)s1)Nc1ccccc1F	-3	21µM*	?	1	-10	.
CCCCCCCNC(=O)C1(CC2CC(c3ccc(Cl)cc3)=NO2)CCN(C(=O)Cc2ccc(F)cc2)CC1 (configuration not stated)	-2	?	?	0	-24	.
O=c1cc(-c2ccccc2O)oc2cc(O)cc(O)c12	.	21µM*	30µM*	.	.	7%
CCOC(=O)c1c(C)n(C)c2cc(Br)c(OC)cc12	-2	-3%	-5%	-8	14	-2%
Cc1cc2c(NC(=O)CCCC(=O)O)cccc2nn1	6	1%	0%	-2	11	6%
CC(C)CCOC(=O)c1ccc(N(C)C)cc1	.	?	-29%	.	.	-4%
CC(=O)N1c2ccc(S(=O)(=O)N(C)Cc3ccco3)cc2CC1C (configuration not stated)	3	-12%	-8%	-1	15	1%
Cc1nn(CC(=O)Nc2ccc3nc4n(c(=O)c3c2)CCCC4)c(C)c1[N+](=O)[O-]	3	-23%	-8%	.	-6	3%
COc1cc(CNc2ncc(-c3ccc(Cl)cc3)n2C)cc(OC)c1OC	-17	2.1µM*	13µM*	.	-19	.
CCCn1c(SC/C(O)=C(\C#N)c2nc3ccccc3[nH]2)n[nH]c1=O	-5	-10%	-4%	4	21	-1%
CC1(C(=O)NCc2cccs2)Cc2c(-c3cccc(C(F)(F)F)c3)ccnc2O1 (configuration not stated)	0	2.9µM*	3.3µM*	-5	62	.
CCOC(=O)N1CCN(C(=O)c2cc3c(-c4cccc(OC)c4)nn(C)c3s2)CC1	-15	23µM*	?	-5	-67*	.
CCCCCCn1cc(CN(C)C2CN(Cc3cn(CCCCCC)nn3)S(=O)(=O)C2)nn1 (configuration not stated)	0	?	?	-1	8	.
C(=C\c1ccccc1)/CN1CCN(C(c2nnnn2-c2ccc3c(c2)OCCO3)C2CC2)CC1 (configuration not stated)	-25	15µM*	23µM*	-23	-21	.
NS(=O)(=O)c1cccc(NC(=O)CCSc2ccc(Cl)cc2)c1	8	12µM*	?	1	20	0%
CC(=O)N1CCc2c(sc3c2c(=O)n(-c2ccccc2)c(=O)n3CC(=O)NCC2CCCO2)C1 (configuration not stated)	1	11%	-2%	2	26	.
CCOC(=O)c1ccc(NCCOC)c([N+](=O)[O-])c1	-6	-5%	-8%	1	4	4%
Cc1cccc(S(=O)Cc2ccc(C(=O)NC3CCCCCC3)o2)c1 (configuration not stated)	.	?	12µM*	.	.	3%
Cc1ccc(Cc2c(-c3ccc(Br)cc3)nc3ccc(Br)cn23)cc1	0	?	18µM*	17	45	.
COc1cc2[nH]cc(C(=O)NCCc3ccccc3)c(=O)c2cc1OC	-24	?	?	?	-7	-5%
Nc1c(N(CCCO)C(=O)CCCN2C(=O)c3cccc4cccc(c34)C2=O)c(=O)[nH]c(=O)n1Cc1ccccc1	-8	?	10µM*	-1	0	.
CCOc1cccc(C2c3[nH]c4ccccc4c3CCN2C(=O)c2ccccc2F)c1 (configuration not stated)	.	16µM*	?	.	.	8%
CCOc1ccc(S(=O)(=O)NCC(c2ccc(N(C)C)cc2)N2CCCC2)cc1 (configuration not stated)	.	26µM*	?	.	.	9%
CCOc1cc(C2Nc3ccccc3NC3=C2C(=O)CC(C)(C)C3)ccc1OC(C)=O (configuration not stated)	4	0%	-26%	9	3	.
Oc1ccc(-c2cc(-c3ccc(O)cc3)nc(-c3ccccc3)n2)cc1	-8	?	?	3	-98*	.
SMILES	Six1-Eya2 blk	DT40 TDP1 no CPT	DT40 TDP1 CPT	CtBP-E1A inh	IL1B secr inh	TDP1 block
CCOC(=O)COc1ccc(CC)cc1C(=O)c1ccn2nc(-c3ccccc3)cc2n1	.	23µM*	15µM*	.	.	-1%
CCN(C(=O)Cn1c(C(=O)OC)cc2oc3ccccc3c21)c1cccc(C)c1	.	18µM*	12µM*	.	.	1%
COc1ccc(NC(=O)C2CCN(C(=O)[C@@H]3Cc4ccccc4CN3)CC2)cc1	-1	2%	-2%	2	48	3%
O=C(c1ccc2c3c(cccc13)CC2)C1CCCN(C(=O)c2ccc[n+]([O-])c2)C1 (configuration not stated)	3	8%	3%	4	5	2%
Cc1ccc(OC(C)C(=O)NCC2(N3CCOCC3)CCCCC2)cc1C (configuration not stated)	.	?	?	.	.	-1%
CCCCn1c(=NC(=O)c2cccnc2)c(C(=O)OCC)cc2c(=O)n3ccccc3nc21	0	16µM*	23µM*	13	5	2%
